Our source for the growth values is PubChem BioAssay (NCI).

About 83,000 compounds went through this panel and 20% of them were active in at least one assay; those are over-represented in the sample as a whole.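 48-hour exposure, single concentration, 96-well plates; percent growth endpoint where 0 means no net growth. Active: below 10.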 A number with no mark means an inactive call. Active and inactive are the calls of the source.

Some test systems named below: NCI-H23 lung; NCI-H226 lung; NCI-H322M lung; HOP-62 NSCLC; NCI-H460 lung; NCI-H522 lung; A549/ATCC NSCLC; 786-0 renal; COLO 205 colon; DU-145 prostate.
Holding throughout (assay): NCI-60 one-dose screen, 48 h (100 = growth as untreated, 0 = no growth, -100 = all killed)
Holding throughout (settings): 10 µM unless noted

Take `N=C(N)/N=C(\CCc1nc2ccccc2[nH]1)c1nc2ccccc2[nH]1`: the growth in the experiment with NCI-H23 lung is 91.6%; in the experiment with NCI-H226 lung it was 93.4%; in the experiment with NCI-H322M lung, 118%; in the experiment with HOP-62 NSCLC it was 97%; with NCI-H460 lung, 114%; with NCI-H522 lung it was 96%. The growth with A549/ATCC NSCLC is 102%; with 786-0 renal, 107%; in the experiment with COLO 205 colon, 103%; in the experiment on DU-145 prostate, 111%.

Consider `[O-]/[N+](=C\C=C\c1ccccc1)c1ccccc1`, for which the growth in the experiment with NCI-H23 lung was 103%; in the experiment with NCI-H226 lung, 97.8%; in the experiment on NCI-H322M lung it was 113%; in the experiment with HOP-62 NSCLC it was 116%; in the experiment with NCI-H460 lung, 107%; in the experiment on NCI-H522 lung it was 102%. The growth with A549/ATCC NSCLC is 144%; in the experiment on 786-0 renal, 101%; with COLO 205 colon, 141%; with DU-145 prostate it was 111%.

Consider `COc1cc(/C=C/C(=O)c2ccc(F)cc2)ccc1OCCCCCOc1cc2c(cc1OC)C(=O)N1CCCC1C=N2` (stereo not given), for which the growth in the experiment with NCI-H23 lung was -32.6% (active); with NCI-H226 lung, -49.7% (active); with NCI-H322M lung, -2.96% (active); in the experiment on HOP-62 NSCLC, -34.8% (active); in the experiment with NCI-H460 lung, 3.88% (active); with NCI-H522 lung, -59.9% (active). Further, the growth in the experiment with A549/ATCC NSCLC was 4.95% (active); in the experiment with 786-0 renal it was -43.3% (active); with COLO 205 colon, -72% (active); in the experiment on DU-145 prostate, -13.1% (active).

As for `c1ccc(-c2nnc(Nc3nnc(-c4ccccc4)s3)s2)cc1`, the growth in the experiment on NCI-H23 lung is 109%; in the experiment on NCI-H226 lung it was 101%; with NCI-H322M lung, 86.9%; in the experiment with HOP-62 NSCLC it was 101%; with NCI-H460 lung, 101%; in the experiment with NCI-H522 lung, 104%. Also, the growth is 103% in the experiment with A549/ATCC NSCLC, 106% in the experiment on 786-0 renal, 116% with COLO 205 colon and 112% with DU-145 prostate.

In the case of `O=C(Nc1ccncc1)C(=O)c1cn(S(=O)(=O)c2cccc(F)c2)c2ccccc12`, the growth in the experiment with NCI-H23 lung is 34%; with NCI-H226 lung, 75.8%; in the experiment on NCI-H322M lung it was 101%; with HOP-62 NSCLC, 52.7%; in the experiment with NCI-H460 lung it was 65.4%; with NCI-H522 lung it was -12.5% (active). Besides, the growth in the experiment with A549/ATCC NSCLC is 67.3%; in the experiment with 786-0 renal, 61.7%; in the experiment with COLO 205 colon it was 106%; in the experiment with DU-145 prostate it was 50%.

For the compound `O=C1CCCN1C1CCN(Cc2cc3ccccc3[nH]c2=O)c2ccccc21` (stereo not given), the growth in the experiment with NCI-H23 lung was 82.7%; with NCI-H226 lung, 78.3%; with NCI-H322M lung, 83.2%; in the experiment with HOP-62 NSCLC, 79.5%; with NCI-H460 lung it was 102%; with NCI-H522 lung, 63%. Also, the growth in the experiment on A549/ATCC NSCLC was 98.8%; with 786-0 renal it was 85.2%; in the experiment on COLO 205 colon, 106%; in the experiment on DU-145 prostate, 101%.

`Cc1cc(NC(=O)Nc2cccc3ccccc23)no1`: the growth was 92.9% in the experiment on NCI-H23 lung; 108% in the experiment on NCI-H226 lung; 105% in the experiment with NCI-H322M lung; 103% in the experiment with HOP-62 NSCLC; 101% with NCI-H460 lung; 91% with NCI-H522 lung. Also, the growth was 96.9% in the experiment with A549/ATCC NSCLC, 96.4% in the experiment on 786-0 renal, 154% in the experiment with COLO 205 colon and 118% in the experiment on DU-145 prostate.

Regarding `COc1ccc(Cn2cc3c(c2-c2ccccc2)CCc2cncnc2-3)cc1`, the growth with NCI-H23 lung was 69.9%; with NCI-H226 lung it was 72.1%; in the experiment with NCI-H322M lung, 110%; in the experiment on HOP-62 NSCLC, 61.1%; with NCI-H460 lung it was 27%; in the experiment with NCI-H522 lung, 26.1%. For the same compound, the growth with A549/ATCC NSCLC was 46.6%; with 786-0 renal, 57.3%; with COLO 205 colon, 45.5%; in the experiment on DU-145 prostate it was 72.9%.

Take `COc1ccc(-n2nnc(C(=O)O)c2-c2cc(OC)c(OC)c(OC)c2)cc1`: the growth in the experiment on NCI-H23 lung is 103%; in the experiment on NCI-H226 lung, 104%; in the experiment with NCI-H322M lung it was 108%; in the experiment on HOP-62 NSCLC it was 114%; in the experiment on NCI-H460 lung it was 106%; in the experiment with NCI-H522 lung it was 83.6%. Also, the growth is 100% in the experiment on A549/ATCC NSCLC, 99.7% in the experiment on 786-0 renal, 104% in the experiment with COLO 205 colon and 116% in the experiment on DU-145 prostate.

Regarding `Fc1ccc([C@@H]2CCNC[C@H]2COc2ccc3c(c2)OCO3)cc1`, the growth with NCI-H23 lung is 82.5%; with NCI-H226 lung, 83.2%; with NCI-H322M lung, 73.2%; in the experiment on HOP-62 NSCLC, 79%; in the experiment with NCI-H460 lung, 73.5%; with NCI-H522 lung, 64.6%. Further, the growth is 83% with A549/ATCC NSCLC, 68.2% in the experiment with 786-0 renal, -77.5% (active) with COLO 205 colon and 92.1% in the experiment on DU-145 prostate.

In the case of `NS(=O)(=O)c1ccc(NC2=C(Cl)C(=O)c3ccccc3C2=O)cc1`, the growth was 80.9% in the experiment on NCI-H23 lung; 61.9% in the experiment on NCI-H226 lung; 113% in the experiment on NCI-H322M lung; 102% in the experiment with HOP-62 NSCLC; 116% in the experiment with NCI-H460 lung; 70.1% in the experiment with NCI-H522 lung. Also, the growth in the experiment with A549/ATCC NSCLC was 112%; in the experiment with 786-0 renal it was 104%; in the experiment with COLO 205 colon, 95.2%; in the experiment with DU-145 prostate, 142%.

With `ClC1=C(Cl)C(=C2C(Cl)=C(Cl)C(Cl)=C2Cl)C(Cl)=C1Cl`, the growth in the experiment on NCI-H23 lung was 97.9%; with NCI-H226 lung, 101%; with NCI-H322M lung, 97.7%; with HOP-62 NSCLC, 90.1%; in the experiment on NCI-H460 lung, 103%; in the experiment on NCI-H522 lung, 79%. Moreover, the growth in the experiment with A549/ATCC NSCLC is 90.2%; with 786-0 renal, 103%; with COLO 205 colon, 103%; in the experiment with DU-145 prostate it was 106%.

For `Cc1nc2cc(NC(=O)CN3CCN(CCN4C(=O)c5cccc6cccc(c56)C4=O)CC3)ccc2s1`, the growth with NCI-H23 lung was 60.9%; in the experiment with NCI-H226 lung, 48.6%; in the experiment on NCI-H322M lung, 69.3%; with HOP-62 NSCLC it was 60%; in the experiment on NCI-H460 lung, 26.5%; in the experiment with NCI-H522 lung it was 53.2%. In addition, the growth with A549/ATCC NSCLC was 37.6%; in the experiment on 786-0 renal, 51.4%; in the experiment on COLO 205 colon it was 47.1%; in the experiment with DU-145 prostate, 56.8%.
